Structures are written as SMILES. Records with an inconclusive call do not appear. Calls of active or inactive are those of the source. The call rests on the fitted dose curve; in most records, active means well fitted curve in the direction sought with a large enough effect in the repeat runs; inconclusive means weak or mixed curves; inactive means no such curve, though single readings can be large; an effect the other way counts as inactive or inconclusive.

Test [1] is described as follows: A CellTox Green Cytotoxicity Assay to monitor cytotoxicity in HEK293 cells - 32 hour (AID 1224881). Further: nearly all actives have a fitted effect of over 40% in size. Further: potency means the concentration at half of the fitted maximal effect. The procedure, abridged: (§1)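 HEK293 cells premixed with CellTox Green dye were seeded at 600 cells/well and left 5 h at 37 C/5% CO2 before pin transfer of 23 nL compound in DMSO. Fluorescence from dye bound to dead-cell DNA was read during 40 h treatment.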
Test [2] is described as follows: A CellTox Green Cytotoxicity Assay to monitor cytotoxicity in HepG2 cells - 0 hour (AID 1224882). Further: nearly all actives have a fitted effect of over 35% in size. The gist of the method:
(§2)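 HepG2 cells were seeded together with the CellTox Green dye at 600 cells/well, left 5 h at 37 C/5% CO2, then given compounds in DMSO. Fluorescence from dye bound to dead-cell DNA was read repeatedly over 40 h of treatment at 37 C.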

The nature of test [3]: A CellTox Green Cytotoxicity Assay to monitor cytotoxicity in HepG2 cells - 32 hour (AID 1224883). Further: nearly all actives have a fitted effect of over 50% in size. Further: potency means the concentration at half of the fitted maximal effect. The gist of the method: as §2
Test [4] in a line: A CellTox Green Cytotoxicity Assay to monitor cytotoxicity in HEK293 cells - 8 hour (AID 1224884). Further: nearly all actives have a fitted effect of over 35% in size. The gist of the method:
as §1

Test [5] can be described thus: qHTS RealTime-Glo MT Cell Viability Assay in HepG2 cells - 16 hour (AID 1224885). Further: nearly all actives have a fitted effect of over 50% in size. Further: potency means the concentration at half of the fitted maximal effect. The procedure, abridged:
(§3)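 Viability was tracked continuously by NanoLuc luminescence from prosubstrate reduced by living HepG2 cells, at successive time points over 40 h of compound exposure. Cells with reagent were preincubated 5 h at 37 °C before compound addition.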
For orientation: In qHTS, concentration-response curves come from the screen itself.

Test [6] in a line: qHTS RealTime-Glo MT Cell Viability Assay in HEK293 cells - 8 hour (AID 1224887). Further: nearly all actives have a fitted effect of over 50% in size. Further: potency means the concentration at half of the fitted maximal effect. The gist of the method: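 HEK293 cells mixed with RealTime-Glo reagents (NanoLuc plus cell-permeant prosubstrate) at 600 cells/well, preincubated 5 h at 37 C/5% CO2, then given 23 nL compound in DMSO. Nonlytic luminescence from viable cells was read at 0, 8, 16, 24, 32 and 40 h.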
Test [7] in a line: qHTS RealTime-Glo MT Cell Viability Assay in HepG2 cells - 0 hour (AID 1224889). Further: nearly all actives have a fitted effect of over 50% in size. The gist of the method:
as §3

Test [8] in a line: A CellTox Green Cytotoxicity Assay to monitor cytotoxicity in HepG2 cells - 8 hour (AID 1224890). Further: nearly all actives have a fitted effect of over 45% in size. Further: potency means the concentration at half of the fitted maximal effect. The gist of the method: as §2
A short description of test [9]: A CellTox Green Cytotoxicity Assay to monitor cytotoxicity in HEK293 cells - 16 hour (AID 1224888). Further: nearly all actives have a fitted effect of over 35% in size. Further: potency means the concentration at half of the fitted maximal effect. The procedure, abridged: as §1
Test [10] in a line: qHTS RealTime-Glo MT Cell Viability Assay in HEK293 cells - 24 hour (AID 1224886). Further: nearly all actives have a fitted effect of over 50% in size. Further: potency means the concentration at half of the fitted maximal effect. The gist of the method:
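Viability tracked continuously by luminescence as live cells reduce a prosubstrate for NanoLuc; HEK293 cells preincubated 5 h, compound-treated at 37 C, and read at 0, 8, 16, 24, 32 and 40 h.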

Turning to `CC[C@H]1C[C@@H]2C[C@H]3c4[nH]c5ccc(OC)cc5c4CCN(C2)[C@@H]13`, the Potency entry in [1], in [2], in [4], in [5], in test [6] and in test [7] was “inactive” in each case. Further, the Potency entry in test [8] was “inactive”. Further, the Potency in test [3] was 54 µM (active).
As to `Oc1c(Br)c(Br)c(Br)c(Br)c1Br`, the Potency result in test [1], in test [2], in test [3], in test [4], in test [5] and in [9] was “inactive” in each case. Moreover, the Potency entry in [7] and in [8] was “inactive” throughout.
For the compound `CCOP(=S)(OCC)SCS(=O)(=O)CC`, the Potency result in test [1], in test [2], in test [3], in test [4], in test [5] and in [9] was “inactive” each time. The Potency result in test [7] and in [8] was “inactive” in each case.
Regarding `Oc1ccc(I)cc1`, the Potency entry in test [1], in [2], in test [3], in [4], in test [5] and in test [6] was “inactive” in each case. Further, the Potency result in test [9], in [7] and in test [8] was “inactive” each time.
Consider `O=C(O)c1cc[c]([Hg][Cl])cc1`, for which the Potency in test [1] was 21.9 µM (active); in [3], 21.9 µM (active); in test [5], 30.9 µM (active); in test [6], 34.7 µM (active); in [8], 38.9 µM (active). The Potency entry in [2], in test [4] and in [7] was “inactive” in each case.
Consider `CC(=O)[O-].[Tl+]`, for which the Potency entry in test [1], in test [2], in test [3], in [4], in test [5] and in [6] was “inactive” throughout. Besides, the Potency entry in test [9], in [7] and in [8] was “inactive” in each case.
As for `CC(C)CCCCCCCOP(=O)(Oc1ccccc1)Oc1ccccc1`, the Potency entry in test [1], in test [2], in [3], in [4], in [5] and in test [7] was “inactive” each time. In test [8], the Potency result was “inactive”.
In the case of `COc1ccc(/C(=C/C(=O)N2CCOCC2)c2ccc(Cl)cc2)cc1OC`, the Potency entry in test [1], in test [2], in [3], in test [4], in test [5] and in [8] was “inactive” each time.
With `O=[N+]([O-])O.O=[N+]([O-])O.[Cd]`, the Potency is 38.9 µM (active) in test [1] and 43.6 µM (active) in test [3]. Moreover, the Potency entry in test [2], in [4], in test [5], in test [6], in test [9] and in test [7] was “inactive” throughout. For the same compound, the Potency result in [8] was “inactive”.
On to `Cn1cc(C2=C(c3cn(C4CCN(Cc5ccccn5)CC4)c4ccccc34)C(=O)NC2=O)c2ccccc21`, for which the Potency entry in test [1], in test [2], in test [3], in test [4], in test [10] and in test [6] was “inactive” throughout. Further, in [7], the Potency entry was “inactive”.
Consider `Oc1ccc(C2(c3ccc(O)cc3)c3ccccc3-c3ccccc32)cc1`, for which the Potency entry in test [1], in test [2], in test [4], in [7] and in [8] was “inactive” throughout. Moreover, the Potency in [3] was 61.6 µM (active); in [5], 49 µM (active).
`Nc1ccc(Cc2ccc(N)c(Cl)c2)cc1Cl`: the Potency entry in test [1], in test [2], in [3], in test [5], in test [9] and in test [8] was “inactive” in each case. Besides, in test [6], the Potency is 29.9 µM (active).
As to `Nc1ccccc1C(=O)OC/C=C/c1ccccc1`, the Potency entry in test [1], in test [2], in test [3], in test [5], in [9] and in test [7] was “inactive” in each case. The Potency entry in test [8] was “inactive”. In addition, in test [6], the Potency was 24.6 µM (active).
`Oc1ccc(C(=C(Cl)Cl)c2ccc(O)cc2)cc1`: the Potency result in test [1], in test [2], in test [3], in test [5], in [9] and in test [7] was “inactive” throughout. In addition, in test [8], the Potency result is “inactive”. The Potency in test [10] was 38.8 µM (active).
`c1ccc(Nc2ccc3ccccc3c2)cc1`: the Potency result in test [1], in test [2], in [4], in [7] and in test [8] was “inactive” throughout. The Potency in [3] is 48.7 µM (active).
Regarding `CN(C)S(=O)(=O)N(SC(F)(Cl)Cl)c1ccccc1`, the Potency in test [1] was 4.9 µM (active); in [3], 5.49 µM (active); in test [5], 15.5 µM (active); in [10], 4.36 µM (active); in test [6], 9.77 µM (active); in test [9] it was 19.5 µM (active). Also, the Potency result in [2] and in [8] was “inactive” throughout.
Regarding `Clc1ccc(-c2ccc(Cl)c(Cl)c2Cl)c(Cl)c1Cl`, the Potency result in test [1], in [2], in test [3], in [5], in [6] and in test [9] was “inactive” throughout. Besides, the Potency entry in [7] and in test [8] was “inactive” in each case.
Consider `COP(=S)(OC)Oc1cc(Cl)c(Br)cc1Cl`, for which the Potency entry in test [1], in test [2], in test [3], in test [5], in [10] and in [6] was “inactive” in each case. Besides, the Potency entry in [9] and in test [8] was “inactive” in each case.
Consider `O=C1NCN(c2ccccc2)C12CCN(CC1COc3ccccc3O1)CC2` (stereo unspecified), for which the Potency entry in test [1], in [2], in test [3], in test [4], in test [9] and in [7] was “inactive” throughout. Also, the Potency result in test [8] is “inactive”.

Source of the values: PubChem BioAssay (Tox21).
